The values below come from PubChem BioAssay (EPA / NIEHS).

For orientation: AC50 means the midpoint of the concentration-response curve, whichever way the signal moves.

A short description of assay [1]: ATG_GLI_CIS: Attagene CIS-FACTORIAL HepG2 Assay for human Zinc Finger Protein GLI1 (AID 2282945). The note with it: HepG2, Attagene cis-factorial reporter mRNA, GLI element; actives raise or lower the signal. In outline:
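HepG2 cells transiently transfected with cis-promoter multiplexed reporter units report endogenous transcription factor activity. After 24 h chemical exposure, reporter mRNA was quantified by RT-PCR, 6-FAM labelling, HpaI digestion and capillary electrophoresis, with bidirectional fitting against DMSO.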

Assay [2] has as its target Bile acid receptor (Homo sapiens) (UniProt Q96RI1). The experiment in a line: ATG_IR1_CIS: Attagene CIS-FACTORIAL HepG2 Assay for human Nuclear Receptor Subfamily 1 Group H Member 4 (NR1H4), IR1 submotif (AID 2282946). The note with it: IR1 reporter transcription, actives raise or lower the signal. In outline: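 Readout: reporter transcript levels by RT-PCR with fluorescent capillary electrophoresis, from HepG2 cells transiently transfected with multiplexed cis-regulated reporters and dosed 24 h. Gain- or loss-of-signal fitted versus DMSO negative control.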

The nature of assay [3]: ATG_GRE_CIS: Attagene CIS-FACTORIAL HepG2 Assay for human Glucocorticoid Response Elements (GRE) (AID 2282947). The note with it: HepG2 GRE cis-reporter, Attagene multiplex mRNA; actives raise or lower the signal. In outline:
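HepG2, transient cis-reporter transfection, 24 h. Reporter mRNA: RT-PCR then CE, fluorescence. Fit both directions vs DMSO.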

A short description of assay [4]: ATG_ISRE_CIS: Attagene CIS-FACTORIAL HepG2 Assay for human Interferon Regulatory Factor 1 (IRF1) binding to an Interferon-Stimulated Response Element (ISRE) (AID 2282948). The note with it: HepG2 ISRE cis-reporter (Attagene), mRNA transcription readout; actives raise or lower the signal. In a few lines:
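Uses HepG2 liver cells transfected with cis-regulated reporters and measures mRNA 24 h post-dosing through RT-PCR, primer-extension labelling and capillary electrophoresis, with DMSO as negative control.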

The nature of assay [5]: ATG_M_32_CIS: Attagene CIS-FACTORIAL HepG2 Assay for M32 Transcription Factor (Internal Marker) (AID 2282949).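 Note: background control marker of the multiplexed CIS panel rather than a real target.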 The note with it: HepG2 Attagene cis-factorial M32 reporter, mRNA; actives raise or lower the signal. In outline:
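Using DMSO as baseline, bidirectional curve fits were applied to reporter mRNA signals. These came from transiently transfected HepG2 cells exposed for 24 h, with RNA analysed by RT-PCR, FAM primer extension, HpaI digestion and CE.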

Assay [6] can be described thus: ATG_M_06_CIS: Attagene CIS-FACTORIAL HepG2 Assay for M06 Transcription Factor (Internal Marker) (AID 2282950). Conditions: HepG2 Attagene CIS-FACTORIAL M06 internal marker reporter; actives raise or lower the signal. In outline: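 HepG2 cells transiently transfected with cis-regulated multiple reporter transcription units were exposed to chemical for 24 h; reporter mRNA was quantified by RT-PCR, 6-FAM primer labelling, HpaI digestion and capillary electrophoresis, fitted bidirectionally against DMSO.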

Assay [7] concerns the target Hypoxia-inducible factor 1-alpha (Homo sapiens) (UniProt Q16665). The experiment in a line: ATG_HIF1a_CIS: Attagene CIS-FACTORIAL HepG2 Assay for human Hypoxia Inducible Factor 1 (HIF1A) (AID 2282951). The note with it: HepG2 Attagene cis-factorial HIF1a reporter transcription; actives raise or lower the signal. In outline:
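In this multiplexed cell assay, HepG2 cells bearing transfected cis reporters are dosed for 24 h and reporter mRNA is read by RT-PCR plus capillary electrophoresis; signal increases and decreases are both scored against DMSO.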

The target of assay [8] is Hepatocyte nuclear factor 6 (Homo sapiens) (UniProt Q9UBC0). As to the kind of experiment: ATG_HNF6_CIS: Attagene CIS-FACTORIAL HepG2 Assay for human Hepatocyte Nuclear Factor 6 (HNF6) (AID 2282952). Conditions: HepG2 Attagene cis-factorial HNF6 reporter transcription; actives raise or lower the signal. In a few lines: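 Readout: fluorescent reporter-transcript fragments resolved by capillary electrophoresis after RT-PCR, reflecting endogenous factor activity in transfected HepG2. Exposure 24 h. Gain or loss of signal fitted bidirectionally against DMSO.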

Assay [9] deals with Heat shock factor protein 1 (Homo sapiens) (UniProt Q00613). The experiment in a line: ATG_HSE_CIS: Attagene CIS-FACTORIAL HepG2 Assay for human Heat Shock Transcription Factor 1 (HSE) (AID 2282953). Conditions: HepG2 HSE cis-reporter, Attagene RNA transcription; actives raise or lower the signal. In a few lines: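 HepG2 cells transiently transfected with multiple reporter transcription units under cis-regulatory promoter control, measuring endogenous transcription factor activity. After 24 h chemical exposure, reporter mRNA quantified by RT-PCR, fluorescent labelling, HpaI digestion and capillary electrophoresis; bidirectional fit versus DMSO.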

Assay [10] is described as follows: ATG_MRE_CIS: Attagene CIS-FACTORIAL HepG2 Assay for human Metal Responsive Element (MRE) (AID 2282954). The note with it: HepG2 MRE cis-reporter transcription, Attagene multiplex; actives raise or lower the signal. In a few lines: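 Readout: capillary electrophoresis of 6-FAM-labelled, HpaI-digested RT-PCR reporter products. System: HepG2 cells carrying transient multiplexed cis reporters, dosed 24 h. Analysis: bidirectional fit, DMSO baseline.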

Assay [11] has as its target Paired box protein Pax-6 (Homo sapiens) (UniProt P26367). The experiment in a line: ATG_Pax6_CIS: Attagene CIS-FACTORIAL HepG2 Assay for human Paired Box 6 (PAX6) (AID 2282956). The note with it: HepG2 CIS-FACTORIAL PAX6 reporter transcription, RNA readout; actives raise or lower the signal. In outline:
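DMSO-referenced bidirectional fits of reporter mRNA fluorescence; HepG2 with transient cis-promoter MRTUs, 24 h post-dose, RT-PCR plus capillary electrophoresis detection.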

The nature of assay [12]: ATG_PXRE_CIS: Attagene CIS-FACTORIAL HepG2 Assay for human Pregnane X Receptor Element (PXRE) (AID 2282957). The note with it: HepG2 Attagene CIS-FACTORIAL PXRE reporter, mRNA; actives raise or lower the signal. In outline:
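Read-out: fluorescence of reporter-specific RT-PCR products resolved by capillary electrophoresis, fitted bidirectionally relative to DMSO. Human HepG2 liver cells carried transfected cis-promoter reporter units and were exposed to chemicals for 24 h.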

Assay [13] is described as follows: ATG_PPRE_CIS: Attagene CIS-FACTORIAL HepG2 Assay for human Peroxisome Proliferator-activated Response Element (PPRE) (AID 2282958). Conditions: HepG2 PPRE cis-element reporter, Attagene transcription factor profiling; actives raise or lower the signal. In a few lines:
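Multiplexed reporter transcription units under cis-regulatory promoters were transfected into HepG2 cells to capture endogenous factor activity. A 24 h incubation preceded RNA isolation and fluorescent RT-PCR fragment analysis.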

Assay [14] is described as follows: ATG_RORE_CIS: Attagene CIS-FACTORIAL HepG2 Assay for human RAR-related Orphan Receptor Element (RORE) (AID 2282959). Conditions: HepG2 Attagene cis-factorial RORE reporter, mRNA; actives raise or lower the signal. In a few lines: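 Fluorescence intensity of reporter-specific cDNA fragments, separated by capillary electrophoresis, gives the signal. Source: HepG2 liver cells transiently transfected with cis-element reporters and exposed 24 h; DMSO-normalized bidirectional fit.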

Assay [15] in a line: ATG_Sox_CIS: Attagene CIS-FACTORIAL HepG2 Assay for human SRY-box transcription factor (SOX) (AID 2282960). The note with it: HepG2 Attagene cis-factorial SOX reporter, mRNA; actives raise or lower the signal. In outline:
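After 24 h of chemical treatment, transfected HepG2 reporter cells are lysed for total RNA. Transcript levels come from RT-PCR with labelled primer extension and capillary electrophoresis, analysed bidirectionally versus DMSO.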

In assay [16] the target is Signal transducer and activator of transcription 3 (Homo sapiens) (UniProt P40763). As to the kind of experiment: ATG_STAT3_CIS: Attagene CIS-FACTORIAL HepG2 Assay for human Signal Transducer and Activator of Transcription 3 (STAT3) (AID 2282963). The note with it: HepG2, Attagene cis-factorial STAT3 reporter transcription; actives raise or lower the signal. In outline:
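Uses human liver HepG2 transiently carrying cis-regulated reporter transcription units. Following 24 h dosing, reporter mRNA induction was detected by RT-PCR and capillary electrophoresis, analysed bidirectionally versus DMSO.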

The nature of assay [17]: ATG_TA_CIS: Attagene CIS-FACTORIAL HepG2 Assay for human TA Basal Promoter (AID 2282964). The note with it: HepG2 Attagene CIS-factorial TA basal promoter reporter; actives raise or lower the signal. In a few lines: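 HepG2 cells transiently transfected with multiplexed cis-promoter reporter units, dosed 24 h. Reporter mRNA measured by RT-PCR, 6-FAM labelling, HpaI digestion and capillary electrophoresis; bidirectional fit versus DMSO baseline, serving as background control.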

Assay [18] is described as follows: ATG_PBREM_CIS: Attagene CIS-FACTORIAL HepG2 Assay for human Phenobarbital-responsive Enhancer Module (PBREM) (AID 2282955). The note with it: HepG2 PBREM cis-reporter, Attagene multiplexed transcription; actives raise or lower the signal. In a few lines: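 After a 24 h incubation with test chemical, transfected HepG2 cells yield total RNA; reporter-specific RT-PCR products are fluorescently labelled, HpaI-digested and resolved by capillary electrophoresis against ROX size standards.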

Assay [19] deals with Transcription factor Sp1 (Homo sapiens) (UniProt P08047). The experiment in a line: ATG_Sp1_CIS: Attagene CIS-FACTORIAL HepG2 Assay for human Specificity Protein 1 (Sp1) (AID 2282961). Conditions: HepG2 Sp1 cis-reporter transcription, actives raise or lower the signal. In outline: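 Sp1-driven reporter mRNA, read as capillary electrophoresis fluorescence after RT-PCR, in transiently transfected HepG2 cells dosed for 24 h; signal change in either direction relative to DMSO.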

Assay [20] in a line: ATG_SREBP_CIS: Attagene CIS-FACTORIAL HepG2 Assay for human Sterol Regulatory Element Binding (SREBP) (AID 2282962). Conditions: HepG2 Attagene cis-factorial SREBP reporter, mRNA; actives raise or lower the signal. In a few lines: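 In this cis-format assay, HepG2 liver cells express reporters controlled by promoter elements responsive to native transcription factors. Exposure lasts 24 h; reporter mRNA fluorescence from capillary electrophoresis gives the signal, fitted bidirectionally against DMSO.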

Calls of active or inactive are those of the source. Rule for the calls: active = hit-call score of the fitted dose curve at least 0.9, where 1 is the maximum; inactive = score below 0.9.

Chain of Bile acid receptor (Homo sapiens) (Q96RI1 whole entry, looked up): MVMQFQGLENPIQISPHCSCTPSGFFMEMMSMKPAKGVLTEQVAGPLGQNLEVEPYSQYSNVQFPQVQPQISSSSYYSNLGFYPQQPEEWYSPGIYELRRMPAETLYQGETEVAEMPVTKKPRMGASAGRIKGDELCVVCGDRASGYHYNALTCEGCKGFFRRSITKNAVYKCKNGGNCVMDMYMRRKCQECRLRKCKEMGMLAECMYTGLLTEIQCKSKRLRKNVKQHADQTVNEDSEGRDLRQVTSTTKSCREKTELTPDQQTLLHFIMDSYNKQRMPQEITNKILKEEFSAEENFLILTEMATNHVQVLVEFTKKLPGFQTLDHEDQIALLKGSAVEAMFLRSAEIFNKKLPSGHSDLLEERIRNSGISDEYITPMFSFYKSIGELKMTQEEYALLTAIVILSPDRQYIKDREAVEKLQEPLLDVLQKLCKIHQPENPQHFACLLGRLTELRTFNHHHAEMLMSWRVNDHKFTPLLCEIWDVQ
Chain of Hepatocyte nuclear factor 6 (Homo sapiens) (Q9UBC0 whole entry, looked up, the tested form may be a part): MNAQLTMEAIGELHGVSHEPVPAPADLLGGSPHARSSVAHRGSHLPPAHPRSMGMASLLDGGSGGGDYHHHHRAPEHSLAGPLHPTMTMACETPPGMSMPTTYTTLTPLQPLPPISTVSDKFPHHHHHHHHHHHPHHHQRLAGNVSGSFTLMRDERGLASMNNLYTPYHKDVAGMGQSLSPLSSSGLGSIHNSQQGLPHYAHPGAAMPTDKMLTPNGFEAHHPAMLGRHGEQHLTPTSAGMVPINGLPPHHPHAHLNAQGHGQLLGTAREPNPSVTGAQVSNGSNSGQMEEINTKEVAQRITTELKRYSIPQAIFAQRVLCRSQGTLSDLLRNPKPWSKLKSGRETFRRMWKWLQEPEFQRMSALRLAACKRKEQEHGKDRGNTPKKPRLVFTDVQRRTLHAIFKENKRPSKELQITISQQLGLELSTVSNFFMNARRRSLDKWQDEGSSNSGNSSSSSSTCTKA
Chain of Signal transducer and activator of transcription 3 (Homo sapiens) (P40763 whole entry, looked up): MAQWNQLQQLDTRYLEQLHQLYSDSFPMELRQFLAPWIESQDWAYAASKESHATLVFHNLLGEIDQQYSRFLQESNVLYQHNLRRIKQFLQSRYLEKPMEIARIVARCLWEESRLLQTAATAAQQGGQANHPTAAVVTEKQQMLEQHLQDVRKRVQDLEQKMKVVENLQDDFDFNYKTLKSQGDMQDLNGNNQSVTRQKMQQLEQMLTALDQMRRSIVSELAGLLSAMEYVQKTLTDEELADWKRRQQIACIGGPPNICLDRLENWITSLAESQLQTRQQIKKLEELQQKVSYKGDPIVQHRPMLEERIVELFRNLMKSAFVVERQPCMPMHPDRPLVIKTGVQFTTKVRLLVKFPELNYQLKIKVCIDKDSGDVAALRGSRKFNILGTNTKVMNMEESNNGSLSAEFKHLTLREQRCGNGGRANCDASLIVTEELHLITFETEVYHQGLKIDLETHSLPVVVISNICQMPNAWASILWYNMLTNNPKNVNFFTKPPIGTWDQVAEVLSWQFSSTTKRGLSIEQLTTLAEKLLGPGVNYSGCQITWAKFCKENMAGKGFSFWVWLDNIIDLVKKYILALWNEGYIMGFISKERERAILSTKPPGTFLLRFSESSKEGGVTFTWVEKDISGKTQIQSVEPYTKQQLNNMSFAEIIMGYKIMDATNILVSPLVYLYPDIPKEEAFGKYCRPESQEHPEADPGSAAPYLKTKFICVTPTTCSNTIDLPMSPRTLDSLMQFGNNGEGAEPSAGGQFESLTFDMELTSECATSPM
Chain of Heat shock factor protein 1 (Homo sapiens) (Q00613 whole entry, looked up): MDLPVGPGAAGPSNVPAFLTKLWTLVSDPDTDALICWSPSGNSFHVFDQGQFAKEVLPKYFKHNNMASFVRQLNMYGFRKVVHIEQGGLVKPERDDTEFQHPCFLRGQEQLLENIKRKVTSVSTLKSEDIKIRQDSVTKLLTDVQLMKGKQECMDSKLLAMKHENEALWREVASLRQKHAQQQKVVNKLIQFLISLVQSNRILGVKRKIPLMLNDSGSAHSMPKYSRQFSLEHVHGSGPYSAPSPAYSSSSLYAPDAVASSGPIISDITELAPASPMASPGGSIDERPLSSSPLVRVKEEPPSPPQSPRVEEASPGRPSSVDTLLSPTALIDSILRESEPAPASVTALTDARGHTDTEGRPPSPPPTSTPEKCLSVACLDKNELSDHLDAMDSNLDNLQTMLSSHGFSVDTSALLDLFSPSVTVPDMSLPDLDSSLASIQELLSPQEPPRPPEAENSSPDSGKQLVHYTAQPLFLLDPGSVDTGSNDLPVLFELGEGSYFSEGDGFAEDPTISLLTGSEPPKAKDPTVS
Chain of Hypoxia-inducible factor 1-alpha (Homo sapiens) (Q16665 whole entry, looked up): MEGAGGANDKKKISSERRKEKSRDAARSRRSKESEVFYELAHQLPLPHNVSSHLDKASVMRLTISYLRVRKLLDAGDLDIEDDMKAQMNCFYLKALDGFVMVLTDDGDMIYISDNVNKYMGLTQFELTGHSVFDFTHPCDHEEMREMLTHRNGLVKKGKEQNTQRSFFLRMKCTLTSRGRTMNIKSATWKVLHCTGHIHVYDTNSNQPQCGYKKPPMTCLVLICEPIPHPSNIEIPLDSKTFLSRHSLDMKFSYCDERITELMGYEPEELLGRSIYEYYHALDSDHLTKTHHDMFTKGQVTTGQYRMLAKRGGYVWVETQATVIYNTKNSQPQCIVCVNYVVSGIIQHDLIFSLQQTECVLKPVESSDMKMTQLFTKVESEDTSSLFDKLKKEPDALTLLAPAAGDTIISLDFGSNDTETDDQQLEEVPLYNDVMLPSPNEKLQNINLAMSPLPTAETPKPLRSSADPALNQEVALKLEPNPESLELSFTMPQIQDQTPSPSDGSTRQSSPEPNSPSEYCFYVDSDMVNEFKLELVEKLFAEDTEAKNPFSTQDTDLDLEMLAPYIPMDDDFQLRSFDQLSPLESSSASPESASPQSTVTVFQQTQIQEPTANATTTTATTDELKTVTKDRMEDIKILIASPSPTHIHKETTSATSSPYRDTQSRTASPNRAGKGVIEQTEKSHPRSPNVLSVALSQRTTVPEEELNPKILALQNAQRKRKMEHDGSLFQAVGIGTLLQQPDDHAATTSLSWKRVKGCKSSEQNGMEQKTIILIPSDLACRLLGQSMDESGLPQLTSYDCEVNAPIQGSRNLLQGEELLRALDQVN
Chain of Paired box protein Pax-6 (Homo sapiens) (P26367 whole entry, looked up): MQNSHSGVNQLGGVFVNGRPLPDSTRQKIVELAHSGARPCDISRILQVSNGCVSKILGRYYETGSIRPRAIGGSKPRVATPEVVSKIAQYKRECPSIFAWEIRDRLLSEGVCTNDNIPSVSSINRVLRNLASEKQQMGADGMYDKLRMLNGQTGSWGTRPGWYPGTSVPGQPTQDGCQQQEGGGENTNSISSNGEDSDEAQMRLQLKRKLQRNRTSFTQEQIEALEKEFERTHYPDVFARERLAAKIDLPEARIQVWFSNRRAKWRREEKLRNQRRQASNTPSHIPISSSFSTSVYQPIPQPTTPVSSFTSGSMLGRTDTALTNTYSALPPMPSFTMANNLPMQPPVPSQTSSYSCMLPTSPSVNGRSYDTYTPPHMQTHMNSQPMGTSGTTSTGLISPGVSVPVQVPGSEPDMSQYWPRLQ
Chain of Transcription factor Sp1 (Homo sapiens) (P08047 whole entry, looked up): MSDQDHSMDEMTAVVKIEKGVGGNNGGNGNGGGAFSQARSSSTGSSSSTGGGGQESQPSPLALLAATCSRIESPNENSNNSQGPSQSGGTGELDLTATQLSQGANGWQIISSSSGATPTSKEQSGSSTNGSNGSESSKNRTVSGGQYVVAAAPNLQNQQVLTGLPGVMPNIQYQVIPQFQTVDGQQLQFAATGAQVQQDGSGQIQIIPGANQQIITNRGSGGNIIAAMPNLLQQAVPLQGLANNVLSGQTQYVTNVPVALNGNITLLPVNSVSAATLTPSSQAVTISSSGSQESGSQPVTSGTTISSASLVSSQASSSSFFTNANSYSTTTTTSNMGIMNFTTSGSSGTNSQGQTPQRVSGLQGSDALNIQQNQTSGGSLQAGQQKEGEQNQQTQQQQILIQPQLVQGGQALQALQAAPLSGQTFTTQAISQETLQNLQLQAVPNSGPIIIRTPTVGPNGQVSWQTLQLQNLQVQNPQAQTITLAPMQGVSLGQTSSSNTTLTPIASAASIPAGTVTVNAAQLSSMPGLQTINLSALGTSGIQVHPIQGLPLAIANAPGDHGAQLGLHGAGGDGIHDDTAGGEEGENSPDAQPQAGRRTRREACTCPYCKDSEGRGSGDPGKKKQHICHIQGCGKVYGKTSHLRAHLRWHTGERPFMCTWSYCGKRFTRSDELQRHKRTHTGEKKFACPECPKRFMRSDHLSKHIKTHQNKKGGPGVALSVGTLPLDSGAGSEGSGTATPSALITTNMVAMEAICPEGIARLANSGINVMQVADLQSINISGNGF

As for `C1=COCCC1`, the compound was called inactive in assay [1], in assay [2], in [3], in [4], in [5] and in assay [6]. The result in assay [7], in assay [8], in assay [9], in assay [10], in [11] and in [12] was inactive. The compound was classed as inactive in [13], in assay [14], in [15], in [16] and in [17].

On to `C=CCOC(=O)/C=C\C(=O)OCC=C`, for which the compound was called inactive in assay [1], in assay [2], in [3], in assay [5], in [6] and in [18]. In addition, the outcome in assay [13], in assay [19], in [20], in assay [16] and in assay [17] was inactive. Besides, the AC50 in [4] is 19.7 µM (active); in assay [7], 18.6 µM (active); in [8], 28 µM (active); in [9], 164 µM (active); in assay [10] it was 39.5 µM (active); in assay [12] it was 20.1 µM (active). Further, the figures for the AC50 in assay [14] and in [15] were 11.3 µM (active) and 27.6 µM (active), respectively.

For the compound `CC(C)C(=O)OCC=Cc1ccccc1`, the result in [1], in [2], in assay [3], in assay [4], in [5] and in assay [6] was inactive. Besides, the call in assay [7], in assay [8], in [9], in assay [10], in assay [18] and in assay [11] was inactive. Besides, the result in assay [13], in assay [14], in assay [15], in assay [19], in [20] and in assay [16] was inactive. For the same compound, the compound was called inactive in assay [17]. Besides, the AC50 in assay [12] is 16.4 µM (active).
